{"source": "PubChem BioAssay AID932", "about": "(The Scripps Research Institute Molecular Screening Center, 2007)", "note": "Among all 200,000 compounds or so, about 5,100 (2.5%) were called active.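 The calls were made as follows: active = activation above the screen-wide mean activation plus 3 SD (cut at about 130% in these data); inactive = the rest.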 Shown is part of a subset that was picked to be rich in actives."}
{"assay": "STAT1 signaling activators, primary screen, cell-based, HTS, luciferase reporter (AID 932);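 also: raw ratio to IFN-gamma control signal so 100% means no change and 0% no light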", "settings": "NIH 3T3 STAT1-luciferase reporter, IFN-gamma, luminescence; at 5.5 µM; hits give high values; 100% = IFN-gamma alone, no compound"}
{"smiles": "Cc1ccc(-c2nn(-c3ccccc3)cc2C(=O)Nc2cccc(S(=O)(=O)N3CCOCC3)c2)cc1", "activation (% of control)": "102% (inactive)"}
{"smiles": "COc1cc(C(=O)NCc2ccc3c(c2)cc(C)n3C)cc(OC)c1OC", "activation (% of control)": "89.2% (inactive)"}
{"smiles": "COc1ccc(-c2cn3ccsc3n2)cc1", "activation (% of control)": "135% (active)"}
{"smiles": "Cc1cccc(OC(=O)c2sc3ncn(C)c(=O)c3c2C)c1", "activation (% of control)": "134% (active)"}
{"smiles": "CNC(=O)c1ccc(NC(=O)c2cccc(C(F)(F)F)c2)cc1", "activation (% of control)": "98.4% (inactive)"}
{"smiles": "CC(=O)Nc1ccc(S(=O)(=O)Nc2nccc(/C=C/c3ccccc3F)n2)cc1", "activation (% of control)": "98.1% (inactive)"}
{"smiles": "COc1ccc(CCNC(=O)c2ccco2)cc1", "activation (% of control)": "109% (inactive)"}
{"smiles": "O=C(CSCc1ccccc1)N1CCc2ccccc21", "activation (% of control)": "138% (active)"}
{"smiles": "Cc1ccc(NC(=O)c2cccs2)cc1S(=O)(=O)N(C)C", "activation (% of control)": "101% (inactive)"}
{"smiles": "COc1ccc2nc(Nc3nc4cc5c(cc4s3)OCCO5)sc2c1", "activation (% of control)": "114% (inactive)"}
{"smiles": "Cc1ccsc1/C=C1\\SC(N2CCOCC2)=NC1=O", "activation (% of control)": "127% (inactive)"}
{"smiles": "O=C(Nc1ccccc1)c1cccnc1Nc1ccccc1", "activation (% of control)": "99.2% (inactive)"}
{"smiles": "Cc1ccc(-n2nc(C)c(/C=N/NC(=O)c3cccs3)c2Cl)cc1", "activation (% of control)": "106% (inactive)"}
{"smiles": "O=C(CCSc1ccccc1)N1CCN(c2ccccc2F)CC1", "activation (% of control)": "135% (active)"}
{"smiles": "COc1ccc(NC(=O)/C(Cl)=C(/Cl)S(=O)Cc2ccc(C)cc2)cn1", "note": "(stereo not drawn)", "activation (% of control)": "222% (active)"}
{"smiles": "Cc1nc2nc[nH]n2c(=O)c1C/C=C/c1ccccc1", "activation (% of control)": "102% (inactive)"}
{"smiles": "COC(=O)c1cccc([N+](=O)[O-])c1CS(=O)(=O)c1ccc(C)cc1", "activation (% of control)": "98.8% (inactive)"}
{"smiles": "Fc1cc(F)c2nc(N3CCOCC3)sc2c1", "activation (% of control)": "122% (inactive)"}
{"smiles": "O=C(Nc1ccc2oc(-c3ccccc3F)nc2c1)c1ccco1", "activation (% of control)": "170% (active)"}
{"smiles": "O=C(Nc1ccc2c(c1)C(=O)OC2)Nc1cccc2ccccc12", "activation (% of control)": "93.7% (inactive)"}
{"smiles": "O=C(Nc1ccccc1)c1ccc2nsnc2c1", "activation (% of control)": "113% (inactive)"}
{"smiles": "O=C(/C=C/c1cnc2ccccc2n1)NC1CCCCCC1", "activation (% of control)": "142% (active)"}
{"smiles": "CSc1ncccc1C(=O)Nc1nc2ccc(F)cc2s1", "activation (% of control)": "123% (inactive)"}
{"smiles": "CC(C)C(=O)OCC(=O)Nc1ccc2c(c1)CCC2", "activation (% of control)": "101% (inactive)"}
{"smiles": "Cc1ccc(S(=O)(=O)NCCc2nnc3ccc(SCc4cccnc4)nn23)cc1", "activation (% of control)": "99% (inactive)"}
{"smiles": "N/C(=N\\OC(=O)c1cc(-c2ccccc2)nc2ccccc12)c1ccncc1", "activation (% of control)": "99.8% (inactive)"}
{"smiles": "CCOc1ccc2nc(SC(CC)C(=O)Nc3cc(C)on3)sc2c1", "note": "(stereo not drawn)", "activation (% of control)": "86.5% (inactive)"}
{"smiles": "O=C(Nc1ccc(Cl)cn1)c1ccc2c(c1)OCCO2", "activation (% of control)": "74.1% (inactive)"}
{"smiles": "CCCC(=O)N=c1sc2cccc(F)c2n1C", "activation (% of control)": "114% (inactive)"}
{"smiles": "Cc1c(NC(=O)Nc2ccccc2)cccc1[N+](=O)[O-]", "activation (% of control)": "83.6% (inactive)"}
{"smiles": "COc1ccc(NC(=S)Nc2ccccc2Cl)cn1", "activation (% of control)": "88.6% (inactive)"}
{"smiles": "Cc1ccc(-n2cc3ccc([N+](=O)[O-])cc3n2)cc1", "activation (% of control)": "123% (inactive)"}
{"smiles": "c1ccc(Nc2nc(-c3ccncc3)cs2)nc1", "activation (% of control)": "193% (active)"}
{"smiles": "CCSc1sc(CC)cc1C=O", "activation (% of control)": "107% (inactive)"}
{"smiles": "CCC(CC)c1nnc(NC(=O)c2nn(C)c(=O)c3ccccc23)s1", "activation (% of control)": "102% (inactive)"}
{"smiles": "O=C(Nc1ccc2c(c1)OCCO2)c1ccc(Cl)c(S(=O)(=O)N2CCCCC2)c1", "activation (% of control)": "96.8% (inactive)"}
{"smiles": "COc1ccc(CC(=O)NCc2nnc(SCC(=O)Nc3nccs3)n2C)cc1", "activation (% of control)": "91.2% (inactive)"}
{"smiles": "Cc1ccc(OCC(=O)Nn2cnc3ccccc32)cc1", "activation (% of control)": "104% (inactive)"}
{"smiles": "O=C(Oc1ccc([N+](=O)[O-])cc1)c1ccc2ccccc2n1", "activation (% of control)": "94.7% (inactive)"}
{"smiles": "O=C(Nc1ccc(Cl)cn1)Nc1cccs1", "activation (% of control)": "123% (inactive)"}
{"smiles": "CCCn1c(SCC(=O)Nc2ccc(C)c(S(=O)(=O)N3CCOCC3)c2)n[nH]c1=O", "activation (% of control)": "90.6% (inactive)"}
{"smiles": "Nc1nc(SCC(=O)NCCN2CCOCC2)nc2sc3c(c12)CCC3", "activation (% of control)": "99.3% (inactive)"}
{"smiles": "O=C(CCCc1ccccc1)NCc1ccccc1", "activation (% of control)": "108% (inactive)"}
{"smiles": "CCOC(=O)C1(CCOC)CCN(Cc2ccc(C(=O)OC)cc2)CC1", "activation (% of control)": "106% (inactive)"}
{"smiles": "O=C(NCCSc1ccccc1)c1ccco1", "activation (% of control)": "134% (active)"}
{"smiles": "c1ccc2c(c1)CSc1sccc1C2=C1CCNCC1", "activation (% of control)": "98.4% (inactive)"}
{"smiles": "O=C(NCCN1C(=O)S/C(=C\\c2cccnc2)C1=O)c1cccc(OC(F)F)c1", "activation (% of control)": "101% (inactive)"}
{"smiles": "CCC(O)C1CCN(Cc2cn(-c3ccc(OC)cc3)nc2-c2cccc(F)c2)CC1", "note": "(stereo not drawn)", "activation (% of control)": "107% (inactive)"}
{"smiles": "CN(C)CCn1c(=S)[nH]c2ccc(Cl)cc2c1=O", "activation (% of control)": "95.1% (inactive)"}
{"smiles": "O=C(Nc1ccc(Cl)cc1)c1ccsn1", "activation (% of control)": "145% (active)"}
{"smiles": "CC1CCCN(c2ccc(C(=O)NCCc3ccccc3)cn2)C1", "note": "(stereo not drawn)", "activation (% of control)": "147% (active)"}
{"smiles": "COc1cc(SC)ccc1C(=O)Nc1cc(C)ccn1", "activation (% of control)": "102% (inactive)"}
{"smiles": "COc1cccc(NC(=O)CN(C)C(C)C(=O)Nc2ccc(C#N)cc2)c1", "note": "(stereo not drawn)", "activation (% of control)": "90.8% (inactive)"}
